10 compounds from ChEMBL document CHEMBL3988442, “University of Dundee, Small-Polar-MMV Screening Library” (2021) can be followed below.

Holding throughout (set-up): scale not given: direction of the effect not stated beside the values
Assay [1] deals with Protein translocase subunit SecA (Escherichia coli (strain K12)) (UniProt P10408). Description: Assay to Identify E. coli SecA ATPase Inhibitors. It is filed as functional. To be noted: 30 µM.
For assay [2], the target named is T1, Ubiquitin-activating enzyme e1, putative (Leishmania donovani (strain BPK282A1)) (UniProt E9BSI1).
T1 sequence (whole entry): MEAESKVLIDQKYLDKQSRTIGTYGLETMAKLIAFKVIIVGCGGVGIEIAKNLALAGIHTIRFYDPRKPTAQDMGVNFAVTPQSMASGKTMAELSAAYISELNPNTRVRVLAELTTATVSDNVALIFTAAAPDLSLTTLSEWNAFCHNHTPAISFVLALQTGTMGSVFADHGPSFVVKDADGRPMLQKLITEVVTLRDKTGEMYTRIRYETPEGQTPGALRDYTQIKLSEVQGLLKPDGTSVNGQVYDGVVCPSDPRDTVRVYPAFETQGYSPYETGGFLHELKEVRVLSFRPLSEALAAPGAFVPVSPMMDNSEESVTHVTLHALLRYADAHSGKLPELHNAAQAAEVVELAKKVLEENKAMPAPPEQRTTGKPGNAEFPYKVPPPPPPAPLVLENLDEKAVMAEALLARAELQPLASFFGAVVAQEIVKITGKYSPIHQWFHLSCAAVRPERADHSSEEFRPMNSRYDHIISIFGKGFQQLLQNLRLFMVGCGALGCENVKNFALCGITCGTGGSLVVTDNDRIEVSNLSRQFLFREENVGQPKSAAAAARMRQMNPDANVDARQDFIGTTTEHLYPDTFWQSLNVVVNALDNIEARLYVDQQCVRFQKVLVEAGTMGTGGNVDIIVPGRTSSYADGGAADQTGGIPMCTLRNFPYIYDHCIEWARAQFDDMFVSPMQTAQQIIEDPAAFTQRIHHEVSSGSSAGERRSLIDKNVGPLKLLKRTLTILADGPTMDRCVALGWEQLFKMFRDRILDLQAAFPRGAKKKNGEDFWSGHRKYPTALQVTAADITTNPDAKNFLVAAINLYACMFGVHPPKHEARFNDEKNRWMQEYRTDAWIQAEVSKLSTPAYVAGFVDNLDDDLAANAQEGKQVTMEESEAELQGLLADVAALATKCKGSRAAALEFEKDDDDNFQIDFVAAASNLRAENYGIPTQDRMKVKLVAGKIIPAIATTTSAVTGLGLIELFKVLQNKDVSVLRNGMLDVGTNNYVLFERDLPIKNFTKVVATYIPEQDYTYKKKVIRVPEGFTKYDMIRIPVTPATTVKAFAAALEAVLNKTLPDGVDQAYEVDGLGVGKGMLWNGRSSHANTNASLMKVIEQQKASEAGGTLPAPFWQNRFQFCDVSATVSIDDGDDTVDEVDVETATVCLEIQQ
Description: Leishmania donovani Ubiquitin Activating Enzyme (LdE1). It is filed as functional. Particulars: 30 µM.

The target of assay [3] is AMP-activated protein kinase, AMPK (Homo sapiens) (UniProt P54646+O43741+P54619+Q9UGJ0+Q9Y478+Q13131+Q9UGI9). The experiment in a line: AMP-dependent Kinase enzyme assay. An in vitro enzyme assay that detects ADP turnover that is directly proportional to AMPK activity. This uses naive AMPK that is activated during the assay with MK-8722. In kind it is functional. Particulars: 30 µM.

Assay [4] has as its target Sialic acid-binding Ig-like lectin 9 (Homo sapiens) (UniProt Q9Y336). Description: Hs-Siglec9 ALPHAscreen SOP 20170721. To be noted: 10 µM. Background: In Alpha technology, singlet oxygen from a donor bead excites a nearby acceptor bead.
In another assay the test system is Trypanosoma cruzi. Description: Trypanosoma cruzi phosphomannomutase and mannose-1-phosphate guanylyltransferase assay. In kind it is functional. Particulars: 10 µM.
Assay [5] has as its target T2, Arginase-2, mitochondrial (Homo sapiens) (UniProt P78540).
T2 sequence (whole entry): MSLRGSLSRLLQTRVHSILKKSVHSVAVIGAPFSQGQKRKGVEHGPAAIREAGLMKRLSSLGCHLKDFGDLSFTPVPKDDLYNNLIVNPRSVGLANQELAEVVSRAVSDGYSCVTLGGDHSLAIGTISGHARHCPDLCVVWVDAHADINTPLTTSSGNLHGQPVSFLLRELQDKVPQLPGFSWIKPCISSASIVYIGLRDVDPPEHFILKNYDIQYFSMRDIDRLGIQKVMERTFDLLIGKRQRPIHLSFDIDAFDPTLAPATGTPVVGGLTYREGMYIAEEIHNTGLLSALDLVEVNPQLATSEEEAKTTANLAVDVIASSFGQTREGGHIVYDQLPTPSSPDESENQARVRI
Description: in vitro enzyme assay to detect the production of urea directly proportional to the activity of Arginase II. Note: in the data most compounds retested in dose-response had high values. To be noted: 33.3 µM. In kind it is functional.

Assay [6] addresses T3, Proteasome subunit beta (Trypanosoma cruzi) (UniProt O96673).
T3 sequence (whole entry): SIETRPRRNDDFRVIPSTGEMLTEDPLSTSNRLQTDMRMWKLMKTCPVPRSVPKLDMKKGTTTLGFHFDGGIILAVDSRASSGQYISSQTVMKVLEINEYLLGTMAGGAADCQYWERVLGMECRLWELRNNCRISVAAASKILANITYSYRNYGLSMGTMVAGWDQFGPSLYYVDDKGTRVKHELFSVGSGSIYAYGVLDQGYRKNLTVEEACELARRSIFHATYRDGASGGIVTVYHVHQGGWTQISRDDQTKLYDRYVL
Description: Trypanosoma cruzi proteasome chymotrypsin-like activity (TcProtChymo) assay. Note: in the data most compounds retested in dose-response had high values. It is filed as functional. To be noted: 9.37 µM.

The species entered for a further assay is Homo sapiens. The experiment in a line: To identify inhibition of the IFN signalling (Jak-Stat) pathway via expression of an eGFP reporter gene under the control of an IFN-stimulated response element (ISRE) containing MxA promoter. In kind it is functional. Particulars: 30 µM. For orientation: In a reporter assay the amount or activity of a reporter protein is the signal.

Assay [7] concerns the target T4, Tyrosyl-tRNA synthetase, putative (Trypanosoma cruzi (strain CL Brener)) (UniProt Q4DSP6).
T4 sequence (whole entry): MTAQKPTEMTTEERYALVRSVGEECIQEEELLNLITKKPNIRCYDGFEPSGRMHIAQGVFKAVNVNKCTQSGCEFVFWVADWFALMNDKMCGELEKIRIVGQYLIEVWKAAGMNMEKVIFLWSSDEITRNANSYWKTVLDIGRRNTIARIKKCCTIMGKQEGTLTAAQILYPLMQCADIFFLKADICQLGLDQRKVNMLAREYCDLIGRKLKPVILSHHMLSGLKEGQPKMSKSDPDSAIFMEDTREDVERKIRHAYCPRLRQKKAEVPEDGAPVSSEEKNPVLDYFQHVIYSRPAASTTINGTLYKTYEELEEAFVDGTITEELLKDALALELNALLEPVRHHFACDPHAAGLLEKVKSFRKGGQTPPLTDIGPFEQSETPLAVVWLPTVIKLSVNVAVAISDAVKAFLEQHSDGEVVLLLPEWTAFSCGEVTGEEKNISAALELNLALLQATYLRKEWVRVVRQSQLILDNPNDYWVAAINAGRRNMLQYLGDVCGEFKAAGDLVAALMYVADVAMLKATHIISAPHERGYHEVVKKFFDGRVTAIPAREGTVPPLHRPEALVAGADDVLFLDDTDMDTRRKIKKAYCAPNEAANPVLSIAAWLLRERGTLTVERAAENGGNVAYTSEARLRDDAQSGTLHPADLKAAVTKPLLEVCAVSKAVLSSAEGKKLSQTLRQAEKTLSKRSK
The experiment in a line: Trypanosoma cruzi tyrosyl tRNA synthetase (TcYRS) _High Tyrosine SOP. Note: in the data most compounds retested in dose-response had high values. In kind it is functional. Particulars: 30 µM.

Assay [8] deals with T4, Tyrosyl-tRNA synthetase, putative (Trypanosoma cruzi (strain CL Brener)). Description: Trypanosoma cruzi tyrosyl tRNA synthetase (TcYRS) SOP. In kind it is functional. To be noted: 30 µM.
Assay [9] addresses Chromo domain-containing protein 1 (Saccharomyces cerevisiae (strain ATCC 204508 / S288c) (Baker's yeast)) (UniProt P32657). Description: ScCHD-1 Enzyme Inhibition Assay. Note: in the data most compounds retested in dose-response had high values. In kind it is functional. Particulars: 30 µM.

For some assays here: Results with a measured potency or affinity are listed apart.

Protein translocase subunit SecA (Escherichia coli (strain K12)), sequence (P10408 whole entry): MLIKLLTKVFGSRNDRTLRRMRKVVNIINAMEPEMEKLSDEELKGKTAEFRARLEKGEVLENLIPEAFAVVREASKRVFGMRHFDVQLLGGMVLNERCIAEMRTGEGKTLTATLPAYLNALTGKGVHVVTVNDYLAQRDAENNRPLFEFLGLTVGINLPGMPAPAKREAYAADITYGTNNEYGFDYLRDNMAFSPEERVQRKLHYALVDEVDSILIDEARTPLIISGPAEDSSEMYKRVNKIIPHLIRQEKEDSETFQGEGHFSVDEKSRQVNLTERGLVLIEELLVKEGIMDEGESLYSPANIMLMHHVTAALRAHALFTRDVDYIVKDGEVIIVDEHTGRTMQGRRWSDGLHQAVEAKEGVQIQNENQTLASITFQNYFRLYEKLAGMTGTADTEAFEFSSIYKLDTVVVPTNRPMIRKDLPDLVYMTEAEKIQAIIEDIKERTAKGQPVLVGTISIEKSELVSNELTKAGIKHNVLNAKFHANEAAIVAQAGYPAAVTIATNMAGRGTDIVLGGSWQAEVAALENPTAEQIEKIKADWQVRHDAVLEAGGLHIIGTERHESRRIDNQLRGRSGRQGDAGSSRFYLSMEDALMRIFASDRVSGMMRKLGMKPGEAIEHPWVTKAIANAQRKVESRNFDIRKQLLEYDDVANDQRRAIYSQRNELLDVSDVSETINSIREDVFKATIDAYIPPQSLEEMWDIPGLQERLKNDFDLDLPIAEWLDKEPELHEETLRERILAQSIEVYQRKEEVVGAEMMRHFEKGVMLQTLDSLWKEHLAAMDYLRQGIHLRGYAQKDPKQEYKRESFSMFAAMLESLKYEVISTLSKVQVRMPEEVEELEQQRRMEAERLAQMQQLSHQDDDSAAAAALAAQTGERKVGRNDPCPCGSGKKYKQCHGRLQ
Sialic acid-binding Ig-like lectin 9 (Homo sapiens), sequence (Q9Y336 whole entry): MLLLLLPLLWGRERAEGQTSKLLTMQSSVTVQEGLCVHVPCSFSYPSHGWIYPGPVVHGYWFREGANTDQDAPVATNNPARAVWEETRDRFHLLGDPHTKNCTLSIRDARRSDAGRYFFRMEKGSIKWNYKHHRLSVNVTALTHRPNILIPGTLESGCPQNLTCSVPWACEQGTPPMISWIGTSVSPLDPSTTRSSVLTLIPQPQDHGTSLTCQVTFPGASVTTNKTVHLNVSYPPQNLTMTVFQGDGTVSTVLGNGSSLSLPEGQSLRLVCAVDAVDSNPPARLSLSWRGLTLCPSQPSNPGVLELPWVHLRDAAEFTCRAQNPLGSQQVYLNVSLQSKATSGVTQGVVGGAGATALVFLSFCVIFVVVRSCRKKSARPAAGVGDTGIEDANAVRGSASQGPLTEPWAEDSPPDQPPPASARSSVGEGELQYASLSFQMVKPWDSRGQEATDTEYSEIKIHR
Chromo domain-containing protein 1 (Saccharomyces cerevisiae (strain ATCC 204508 / S288c) (Baker's yeast)), sequence (P32657 whole entry, the tested form may be a part): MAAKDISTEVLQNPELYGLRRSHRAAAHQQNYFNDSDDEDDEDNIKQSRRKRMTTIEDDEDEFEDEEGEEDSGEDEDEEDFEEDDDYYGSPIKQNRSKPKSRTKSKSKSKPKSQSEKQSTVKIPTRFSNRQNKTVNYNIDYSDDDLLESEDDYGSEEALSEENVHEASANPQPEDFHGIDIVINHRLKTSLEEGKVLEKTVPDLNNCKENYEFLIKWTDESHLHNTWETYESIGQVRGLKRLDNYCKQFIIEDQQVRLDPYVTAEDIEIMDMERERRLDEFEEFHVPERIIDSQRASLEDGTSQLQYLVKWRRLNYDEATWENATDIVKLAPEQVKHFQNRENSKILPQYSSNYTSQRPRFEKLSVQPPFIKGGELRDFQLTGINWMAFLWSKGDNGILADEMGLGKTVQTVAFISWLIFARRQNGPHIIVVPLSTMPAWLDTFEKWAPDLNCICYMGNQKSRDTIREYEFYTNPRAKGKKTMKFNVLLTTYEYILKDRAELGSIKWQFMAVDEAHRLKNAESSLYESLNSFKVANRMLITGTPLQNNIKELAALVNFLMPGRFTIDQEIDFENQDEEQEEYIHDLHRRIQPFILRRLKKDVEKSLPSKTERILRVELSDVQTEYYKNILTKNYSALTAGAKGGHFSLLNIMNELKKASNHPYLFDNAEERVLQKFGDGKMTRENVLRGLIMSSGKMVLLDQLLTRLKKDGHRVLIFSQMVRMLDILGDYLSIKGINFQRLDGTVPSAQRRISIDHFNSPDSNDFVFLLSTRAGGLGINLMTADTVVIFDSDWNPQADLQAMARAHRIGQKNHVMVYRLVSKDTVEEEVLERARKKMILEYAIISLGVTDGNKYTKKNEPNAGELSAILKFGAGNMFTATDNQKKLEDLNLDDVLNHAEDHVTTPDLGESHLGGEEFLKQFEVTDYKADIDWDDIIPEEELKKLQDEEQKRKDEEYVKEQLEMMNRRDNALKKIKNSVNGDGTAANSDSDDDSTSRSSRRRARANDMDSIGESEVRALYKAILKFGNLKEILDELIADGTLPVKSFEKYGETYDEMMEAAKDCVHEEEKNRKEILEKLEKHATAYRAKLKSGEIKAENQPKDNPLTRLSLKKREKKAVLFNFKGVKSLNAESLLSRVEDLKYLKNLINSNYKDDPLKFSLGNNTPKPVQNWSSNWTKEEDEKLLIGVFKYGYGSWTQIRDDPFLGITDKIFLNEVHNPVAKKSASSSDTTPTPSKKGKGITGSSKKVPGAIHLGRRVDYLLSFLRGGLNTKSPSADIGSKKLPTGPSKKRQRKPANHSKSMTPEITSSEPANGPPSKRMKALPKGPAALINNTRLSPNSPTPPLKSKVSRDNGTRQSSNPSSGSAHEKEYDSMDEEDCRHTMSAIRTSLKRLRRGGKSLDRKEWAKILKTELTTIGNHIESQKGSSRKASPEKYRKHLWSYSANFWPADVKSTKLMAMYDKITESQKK

On to `COc1c(CNCC(O)c2cccc(F)c2)c(C(C)C)nn1C` (stereo not given), for which the Percent Effect is 2.75% in assay [1]; 10.4% in [2]; -6.14% in assay [3]; -13.3% in assay [4]; -4.6% in the assay on Trypanosoma cruzi; -0.21% in assay [5]. The Percent Effect in assay [6] is 18.7%; in the assay listed under Homo sapiens it was 5.92%; in [7] it was 9.52%; in assay [8], 14.1%; in assay [9], -15.9%.

`Cc1ccc(S(=O)(=O)N2C[C@H]3C[C@H](NC(=O)c4ccn(C)n4)[C@H]3C2)cc1`: the Percent Effect in assay [1] was -7.65%; in assay [2], 17.6%; in [3], -0.91%; in assay [4], 4.49%; in the assay on Trypanosoma cruzi, -0.395%; in [5], -3.48%. Moreover, the Percent Effect in assay [6] was 9.36%; in the assay listed under Homo sapiens, 16.8%; in [7] it was 2.15%; in [8] it was 9.09%; in [9], -25.8%.

For the compound `Cc1ccc(CC(=O)N2CCCC(c3nc(C)cs3)C2)cn1` (stereo not given), the Percent Effect is -5.58% in [1]; -2.7% in assay [2]; -3.92% in [3]; 13.4% in assay [4]; -0.0929% with Trypanosoma cruzi; -0.554% in [5]. The Percent Effect in assay [6] was 0.539%; in the assay listed under Homo sapiens it was -13.1%; in assay [7], 0.99%; in assay [8] it was -6.1%; in assay [9], 7.44%.

With `Cc1nccn1C1CCCN(C(=O)c2ccc(N(C)C)nc2)C1` (stereo not given), the Percent Effect in assay [1] is -4.63%; in assay [2], 7.89%; in [3], -3.59%; in [4], 3.06%; with Trypanosoma cruzi, 6.26%; in assay [5], -1.08%. In addition, the Percent Effect was 7.36% in assay [6]; 7.13% in the assay listed under Homo sapiens; 7.39% in assay [7]; 18.5% in assay [8]; -0.744% in [9].

As to `CN1CCOC(CNCc2cccc(OCC(F)(F)F)c2)C1` (stereo not given), the Percent Effect in [1] is -3.56%; in [2], 5.06%; in [3], -19.3%; in assay [4], 12.1%; in the assay with Trypanosoma cruzi it was -1.79%; in assay [5], 0.38%. Besides, the Percent Effect was -6.31% in assay [6]; 0.0497% in the assay filed under Homo sapiens; 4.43% in assay [7]; 1.27% in assay [8]; -2.57% in [9].

On to `CC(C)NC(=O)[C@@H]1C[C@H](N)CN1C(=O)c1cc2c([nH]c1=O)CCCC2`, for which the Percent Effect in assay [1] was -2.48%; in [2], 6.94%; in [3], -2.43%; in assay [4], -9.13%; in the assay with Trypanosoma cruzi, -1.46%; in assay [5], 1.77%. The Percent Effect is 17.7% in assay [6]; 3.48% in the assay listed under Homo sapiens; 4.21% in assay [7]; 7.69% in assay [8]; -3.08% in assay [9].

Take `O=C(NCCCn1cncn1)NCC(c1ccccc1)N1CCCC1` (stereo not given): the Percent Effect in [1] was -4.8%; in assay [2] it was 2.6%; in [3] it was -5.77%; in assay [4], -8.15%; in the assay with Trypanosoma cruzi, 5.58%; in assay [5], -2.32%. The Percent Effect was 14.6% in assay [6]; 6.64% in the assay listed under Homo sapiens; 3.81% in assay [7]; 2.35% in assay [8]; -23.6% in assay [9].

In the case of `Cc1nc(CN2CCCC(NCCOCC(F)(F)F)C2)no1` (stereo not given), the Percent Effect in assay [1] was -6.82%; in assay [2], 7.59%; in assay [3] it was -4.02%; in assay [4], 0.79%; with Trypanosoma cruzi, 4.44%; in assay [5], -1.52%. Moreover, the Percent Effect was 4.18% in assay [6]; -2.76% in the assay listed under Homo sapiens; 4.43% in assay [7]; 8.86% in [8]; -5.18% in [9].

As for `CC(=O)N1CCC(c2ccnc(Nc3cncnc3)n2)C1` (stereo not given), the Percent Effect was -2.09% in [1]; 13.3% in assay [2]; 12.8% in assay [3]; -1.51% in assay [4]; -0.394% in the assay with Trypanosoma cruzi; 0.699% in [5]. The Percent Effect in assay [6] is -0.793%; in the assay listed under Homo sapiens, 8.94%; in [7], 7.45%; in assay [8] it was 14.1%; in [9], -3.42%.

As for `Cc1nc(C2CCCN(C(=O)c3scnc3C)C2)no1` (stereo not given), the Percent Effect in assay [1] was -3.05%; in assay [2], 6.94%; in assay [3] it was -13.5%; in assay [4], 8.6%; with Trypanosoma cruzi, 4.76%; in assay [5], 1.77%. For the same compound, the Percent Effect is 14.2% in assay [6]; -0.897% in the assay listed under Homo sapiens; -1.05% in assay [7]; 2.56% in [8]; -2.17% in [9].
